Compound activity: PubChem, Sanford-Burnham Center for Chemical Genomics
SENP7 inh: blocks the human protease SENP7; Q9BQF6; recombinant SENP7, Z-RLRGG-aminoluciferin luminescence, 40 min; inhibition, % at 5 µM; hit rate 1.5% among 330,000; AID 434973;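 active = inhibition above about 50% at the single test dose, limit read from the data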;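 also: plate controls were DMSO with enzyme for no effect and no enzyme buffer wells for full effect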
Target sequence (Q9BQF6 706-1050 limits assumed): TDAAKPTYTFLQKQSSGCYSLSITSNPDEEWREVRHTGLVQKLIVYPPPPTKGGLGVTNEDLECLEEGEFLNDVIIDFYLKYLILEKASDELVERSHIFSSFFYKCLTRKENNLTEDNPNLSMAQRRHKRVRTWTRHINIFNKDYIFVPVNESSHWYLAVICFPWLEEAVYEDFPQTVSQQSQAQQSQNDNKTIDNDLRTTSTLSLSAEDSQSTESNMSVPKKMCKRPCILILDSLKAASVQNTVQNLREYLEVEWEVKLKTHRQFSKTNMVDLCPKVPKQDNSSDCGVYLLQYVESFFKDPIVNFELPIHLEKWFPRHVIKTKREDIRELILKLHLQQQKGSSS
PPC-1+TRAIL kill: PPC-1 cancer cell killing with TRAIL present; AID 1443; cell killing (% activity), % at 4 µM or 5 µM; hit rate 0.41% among 220,000; PPC-1 cells + TRAIL, ATPLite viability luminescence;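 active = cell killing above 50% in the first pass at 4 µM, then a duplicate retest at 5 µM averaging 50% or more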;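 also: plate controls were cells with TRAIL plus DMSO for no effect and medium-only wells lacking cells for full effect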
SENP8 block-1: blocks human SENP8 cleavage of Nedd8 substrate. Q96LD8. inhibition, % at 20 µM. recombinant SENP8, Nedd8 substrate fluorescence. hit rate 0.64% among 360,000. AID 602440; in the data active = inhibition mostly above about 40%, no sharp cut-off; inactive = mostly below about 27%
SENP6 block: SENP6 protease inhibition. hit rate 1.8% among 330,000. AID 2599. inhibition, % at 10 µM. Recombinant SENP6 catalytic domain, aminoluciferin luminescence. Q9GZR1;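 active = inhibition above about 50% at the single tested dose, limit read from the data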;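 also: plate controls were DMSO wells with enzyme for no effect and DMSO wells lacking enzyme for full effect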
SENP8 block-2: SENP8 protease inhibition; Q96LD8; purified SENP8, Z-RLRGG-aminoluciferin cleavage, luminescence; inhibition, % at 10 µM; hit rate 1.2% among 330,000; AID 2540; in the data active = inhibition above about 50%
TRAIL sens C8: sensitizes caspase-8 expressing cells to TRAIL; NB7+C8 cells + TRAIL, ATPlite viability luminescence; inhibition (viability loss, TRAIL sensitization), % at 10 µM; hit rate 1% among 360,000; AID 624354;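 active = compounds causing at least 50% loss of cell viability in the single-dose screen, relative to plate controls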
SENP8 confirm: confirmation of human SENP8 protease inhibitors; shares compounds with SENP7 inh; hit rate 40% among 6,200; AID 488912; inhibition, % at 12.5 µM; Recombinant SENP8, Z-RLRGG-aminoluciferin luminescence, 60 min;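 active = mean inhibition across replicates above about 50%, limit read from the data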
SENP6 confirm: confirmation of human SENP6 protease inhibitors; recombinant SENP6, Z-RLRGG-aminoluciferin luminescence; shares compounds with SENP7 inh; hit rate 58% among 6,200; inhibition, % at 12.5 µM
SENP7 confirm: human SENP7 inhibition, confirmed; inhibition, % at 12.5 µM; hit rate 69% among 6,200; recombinant SENP7, Z-RLRGG-aminoluciferin luminescence, 40 min; shares compounds with SENP7 inh; AID 488917
Casp3 select: selectivity test for SENP inhibitors: human caspase-3 inhibition. shares compounds with SENP7 inh. purified caspase-3, Z-DEVD-aminoluciferin luminescence, 60 min. inhibition, % at 12.5 µM. hit rate 60% among 6,200. AID 488918;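 active = mean inhibition above about 50%, limit read from the data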;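 also: plate controls were enzyme with DMSO for no effect and wells without caspase-3 for full effect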
Target sequence (P42574 28-227 limits assumed): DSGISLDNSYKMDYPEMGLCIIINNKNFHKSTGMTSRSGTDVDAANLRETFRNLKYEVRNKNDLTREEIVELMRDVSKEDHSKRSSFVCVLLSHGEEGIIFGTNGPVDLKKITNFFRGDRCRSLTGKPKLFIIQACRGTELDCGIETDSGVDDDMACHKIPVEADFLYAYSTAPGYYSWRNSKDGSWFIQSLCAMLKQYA
SENP luc ctr: luminescence interference (SENP counter-screen); shares compounds with SENP7 inh; Pre-incubated SENP8/Z-RLRGG-aminoluciferin, luciferase luminescence interference; inhibition, % at 12.5 µM; hit rate 39% among 6,200; AID 488919;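 active = mean inhibition above about 50% when retested at one dose, limit read from the data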;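 also: plate controls were DMSO wells with completed reaction for no effect and substrate without enzyme for full effect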
Starred values were filed as active, the others as inactive; . = not tested or not shown. Shown are actives, neighbours in structure and some others; about 3% of the full set was active somewhere.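 The calls were made as follows, unless noted: active = mean inhibition above about 50% in the one-dose retest (limit read from the data); inactive = the rest.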

SMILES	SENP7 inh	PPC-1+TRAIL kill	SENP8 block-1	SENP6 block	SENP8 block-2	TRAIL sens C8	SENP8 confirm	SENP6 confirm	SENP7 confirm	Casp3 select	SENP luc ctr
CCSc1cc(N2CCCC2)nc(-c2ccc(Cl)cc2)n1	9	.	-53	8	9	2	.	.	.	.	.
Cc1ccc(C)c2[nH]c(=O)c(CCNC(=O)CCc3ccccc3)cc12	0	.	-56	-7	-3	-4	.	.	.	.	.
Cc1ccc(NC(=O)c2ccc(Cl)nc2)cc1	7	19	16	-17	-5	0	.	.	.	.	.
N/C(=N\OC(=O)c1cccc(Cl)c1)c1ccccn1	94*	40	11	92*	87*	56*	90*	90*	100*	95*	45
CCOC(=O)Nc1ccc2nc(N3CCCCCC3)sc2c1	33	12	13	58*	25	19	31	30	69*	23	22
Cc1cc(C(=O)N/N=C/c2ccccc2)c(C)o1	74*	35	21	47	34	18	59*	57*	85*	83*	60*
COc1ccccc1Nc1nc(-c2cccnc2)cs1	53*	.	16	67*	50*	9	-26	39	78*	42	60*
Cc1ccc([N+](=O)[O-])cc1N/C=C1\CCc2ccccc2C1=O	33	36	-56	79*	9	22	5	1	-12	1	-5
O=C(COC(=O)c1cc(-c2ccccc2)nc2ccccc12)Nc1ccc2c(c1)OCO2	0	19	-7	-3	-3	-1	.	.	.	.	.
O=C(OCC(=O)c1cccs1)c1ccccc1	86*	8	14	13	72*	0	85*	86*	97*	91*	86*
CC(C(=O)O)c1ccc(C(=O)c2ccccc2)s1 (stereo unspecified)	41	.	7	68*	52*	-5	62*	52*	79*	88*	61*
COc1ccc(OCC(=O)Nc2ccc3c(c2)CCC3)cc1	4	.	2	-15	-6	-3	.	.	.	.	.
O=C(O)c1ccc(NC(=S)NC(=O)c2ccc3ccccc3c2)cc1	24	.	11	-9	-7	15	.	.	.	.	.
Cn1cccc1/C=C1\Cc2ccccc2C1=O	93*	-2	-256	-8	92*	16	66*	91*	99*	93*	36
N#CCC(=O)Nc1ccc(C(=O)OCC(=O)NC2CCCc3ccccc32)cc1 (stereo unspecified)	3	.	-32	2	13	-3	.	.	.	.	.
COc1ccc(-c2cc3ccc(O)cc3oc2=O)cc1	58*	.	-397	88*	83*	28	73*	77*	93*	76*	62*
CC(NC(=O)CSc1nc(C2CC2)n(-c2ccccc2)n1)c1ccco1 (stereo unspecified)	5	.	0	-3	2	-14	.	.	.	.	.
C/C(=N/NC(=O)c1ccccn1)c1ccco1	2	33	3	67*	63*	54*	76*	67*	90*	92*	71*
Cc1cc(C)c2cccc(N)c2n1	7	10	-6	71*	2	-2	-22	-18	-7	-6	-5
O=C(NC(=S)Nc1ccccc1C(=O)O)c1ccc2ccccc2c1	1	6	-104	67*	-5	-6	14	8	7	18	21
O=C(Nc1ccccc1C(=O)O)C1=NN=CC1	0	.	7	-6	-3	4	.	.	.	.	.
COCCCNC(=O)c1cc2c(s1)CS(=O)(=O)C2	2	-19	7	7	2	-7	.	.	.	.	.
CCOc1ccc(NC(=S)Nc2ccc(OCC)cc2)cc1	-6	5	6	-13	-10	1	.	.	.	.	.
COC(=O)c1ccc(NC(=O)Nc2ccccc2C)cc1	92*	.	-1	91*	83*	45	89*	89*	99*	89*	48
O=C(NC(=S)Nc1cccnc1Cl)c1ccc(Cl)cc1	46	.	-5	67*	46	5	25	23	46	48	53*
SMILES	SENP7 inh	PPC-1+TRAIL kill	SENP8 block-1	SENP6 block	SENP8 block-2	TRAIL sens C8	SENP8 confirm	SENP6 confirm	SENP7 confirm	Casp3 select	SENP luc ctr
N#CC(=C(c1ccccc1)c1ccccc1)c1ccccc1	.	.	7	.	.	-1	.	.	.	.	.
O=C(Nc1ccccc1)Nc1cccn(Cc2c(F)cccc2Cl)c1=O	13	7	-233	58*	55*	-1	17	49	92*	50*	14
CCOC(=O)C1CCN(Cc2cnc(Oc3ccc(C(C)(C)C)cc3)s2)CC1	102*	4	12	4	1	4	3	0	1	1	-2
O=C(Nc1nc2ccccc2[nH]1)C1CC1	-13	6	21	-32	-6	24	.	.	.	.	.
O=C(CN1CCC(n2nnc3cc(F)ccc32)CC1)NCCc1nc2ccccc2[nH]1	52*	6	13	14	2	-12	10	9	3	-3	-2
O=C(CCn1c(=O)c2cccn2c2cccnc21)NCCCN1CCN(c2ccc(F)cc2)CC1	.	.	-7	.	.	-6	.	.	.	.	.
Cc1ccc(S(=O)(=O)c2c(C)cc(C)nc2Cl)cc1	2	-6	28	62*	3	-7	2	0	-5	-5	-3
Cc1cc(C(=O)Nc2ccc(Br)cc2)cs1	60*	.	6	41	5	26	2	22	28	42	3
Cc1cccn2cc(-c3ccccc3)nc12	69*	29	-229	74*	53*	31	11	71*	93*	85*	70*
CN1C(=O)CSc2ccc(NC(=O)N3CCc4ccccc43)cc21	46	17	2	59*	47	48	57*	54*	85*	62*	53*
C=CCn1c(SCn2nnc3ccccc3c2=O)nc2scc(-c3cccs3)c2c1=O	74*	-7	10	-4	-1	4	7	6	2	1	3
